# Bioassay records deposited in PubChem BioAssay by National Center for Advancing Translational Sciences (NCATS).
# Compounds with a hit are over-represented: about 1.2% of the library has one in this group of screens.
# KCNH2 WT inh: KCNH2 (human, wildtype) channel inhibition | Q12809 | U2OS, BacMam KCNH2, thallium flux FluxOr; active compounds read low | activity change, % at 1.84 µM | actives 0.37% (n = 340,000);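 active = maximum activity change below -70%; inconclusive = maximum activity change between -70% and -50%; inactive = maximum activity change above -50%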; also: % is scaled to controls: 0 for no effect and ±100 for the full control effect
#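 U2OS cells were transduced with wild-type KCNH2 virus (2.03 x 10^8 / mL) for 4 h at room temperature, then cultured overnight at 37 C. Thallium flux was read with FluxOr dye. Rate constants were normalized to DMSO controls.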
# KCNH2 3.1 block: inhibitors of human KCNH2 3.1 potassium channel isoform | U2OS KCNH2 3.1, thallium flux FluxOr; active compounds read low | activity change, % (tested at about 1.8 µM) | actives 0.95% (n = 340,000) | AID 720553;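 active = maximum activity change below -70%; inconclusive = maximum activity change from -70% to -50%; inactive = maximum activity change above -50%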;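 also: thallium influx rate constant from kinetic fluorescence after stimulation buffer; % is scaled to controls: 0 for no effect and ±100 for the full control effect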
#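 FluxOr-based Tl+ influx in U2OS cells transduced with KCNH2 3.1 virus; rate constants normalized to DMSO controls.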
# S-ASM inh: human S-ASM enzyme inhibition; Potency, µM (highest dose often 57.5 µM), inactives show at the top dose activity change, negative = inhibition, most hits filed as inhibitors; AID 504937; actives 0.006% (n = 340,000); placental ASM, HMU-PC fluorogenic substrate, 60 min; also: potency is read from the fitted curve at half-maximal effect
#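 Fluorescence read-out (Ex 386 nm, Em 447 nm) after stopping the reaction at pH 10. Enzyme: ASM from human placenta; substrate HMU-PC0, 9 uM final; 60 min, 37 °C. Compound preincubation 10 min, ambient temperature.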
# Apoferritin bind: binds horse apoferritin like a general anesthetic; P02791; apoferritin/1-aminoanthracene competitive binding, fluorescence; Potency, µM (top dose mostly 77.5 µM), inactives show at the top dose activity change, negative = displacement, most hits filed as inhibitors; actives 0.074% (n = 350,000); also: potency is read from the fitted curve at half-maximal effect; % is scaled to controls: 0 for no effect and ±100 for the full control effect; nearly all actives have a fitted effect of over 20% in size
# Target sequence (P02791 2-175 limits assumed): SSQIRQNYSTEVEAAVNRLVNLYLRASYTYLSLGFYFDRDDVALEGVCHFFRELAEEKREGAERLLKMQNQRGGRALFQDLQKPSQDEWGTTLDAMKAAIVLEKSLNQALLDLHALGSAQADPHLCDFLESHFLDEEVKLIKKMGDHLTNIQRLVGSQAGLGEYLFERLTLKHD
#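 Horse-spleen apoferritin (10 uM) was mixed with 50% saturated 1-aminoanthracene in PBS, exposed to compounds for 10 min at room temperature, and read for fluorescence (ex 380 nm, em 535 nm). Competitive displacement was fitted with a four-parameter Hill equation.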
# IDH1 R132H inh: inhibitors of human mutant IDH1 R132H | IDH1-R132H enzyme, NADPH consumption, diaphorase/resazurin fluorescence | Potency, µM (series often up to 76.6 µM), without a hit: at the highest dose activity change, negative = inhibition, usual class: inhibitors | O75874 | actives 0.093% (n = 390,000); also: potency is read from the fitted curve at half-maximal effect; % is scaled to controls: 0 for no effect and ±100 for the full control effect; nearly all actives have a fitted effect of over 65% in size
# Target sequence (O75874 whole entry R132H, stated change not applied): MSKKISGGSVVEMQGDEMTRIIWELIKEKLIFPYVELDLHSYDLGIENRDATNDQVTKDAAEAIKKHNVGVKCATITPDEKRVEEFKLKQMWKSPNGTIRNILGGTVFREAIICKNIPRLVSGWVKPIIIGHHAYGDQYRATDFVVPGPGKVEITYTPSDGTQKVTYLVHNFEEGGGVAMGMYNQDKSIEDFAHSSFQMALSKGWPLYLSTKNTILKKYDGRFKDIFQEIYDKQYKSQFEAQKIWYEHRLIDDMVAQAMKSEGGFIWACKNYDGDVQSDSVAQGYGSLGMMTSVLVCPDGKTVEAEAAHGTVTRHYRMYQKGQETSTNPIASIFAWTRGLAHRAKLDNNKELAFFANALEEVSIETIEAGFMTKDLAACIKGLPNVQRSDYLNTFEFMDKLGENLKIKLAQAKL
#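 IDH1-R132H (0.5 ug/mL dispensed) in pH 7.5 Tris buffer was preincubated 30 min with compound, then given a substrate mix of 0.016 mM NADPH and 2 mM alpha-KG for 80 min at room temperature; remaining NADPH was read by diaphorase/resazurin fluorescence.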
# Starred values were filed as active, the others as inactive; i = inactive; u = inconclusive; x = no result given; [ ] = another dose, or the depositor's remark. Unless noted, calls follow the shape of the dose curve; as a rule, active = well fitted inhibition curve with a large enough effect; inconclusive = small, poorly fitted or top-dose-only effect; inactive = no such curve, though single readings can be large or run the other way.
SMILES,KCNH2 WT inh,KCNH2 3.1 block,S-ASM inh,Apoferritin bind,IDH1 R132H inh
Cc1ccc(S(=O)(=O)Nc2cccc(C(=O)NCC3(N4CCCCC4)CCCCC3)c2)cc1F,4.1,-78.3*,2.1%,x,-9.4%
CCOc1cc(/C=C(\C#N)C(=O)NCC2CCCO2)ccc1OCC(N)=O (centres undefined),-136.1*,-184.8*,-1.0%,-2.4%,-11.8%
CCOc1cccc(CN2CCCC(C(=O)c3cc(Cl)ccc3OC)C2)c1O (centres undefined),-105.0*,-115.0*,2.2%,-22.5%,11.9%
O=C(c1ccc(C(F)(F)F)cc1)N1CCC(=O)N(C(COCc2ccc(C(F)(F)F)cc2)Cc2ccccc2)CC1 (centres undefined),1.3,-112.1*,-9.0%,u,16.2%
CCOC(=O)c1sc(N(Cc2ccccc2)C(=O)COC(=O)c2cnccn2)nc1C,-6.9,-91.5*,-10.5%,-16.4%,1.6%
O=C(c1ccc(C(F)(F)F)cc1)C1CCCN(Cc2cccn2-c2ncccn2)C1 (centres undefined),-111.5*,-110.7*,1.9%,-22.5%,-10.8%
O=C(c1cc(Sc2ccc(Cl)cc2)nc2ccccc12)N1CCN(c2ccccn2)CC1,7.8,-78.5*,0.7%,-7.1%,-1.2%
Cn1c(=O)[nH]c(=O)c2c1nc(SCCN1CCCCC1)n2CCCc1ccccc1,-0.8,-32.3,-0.5%,-11.2%,1.1%
COc1cccc(C(=O)C2CCCN(Cc3cccn3-c3ccccn3)C2)c1 (centres undefined),u,-100.5*,-1.7%,-12.7%,-0.6%
CC(C)(C)CNc1nc(C#N)nc(Nc2ccccc2)n1,x,x,x,-17.4%,x
CCOCCCN(CCC#N)S(=O)(=O)c1ccc(S(=O)(=O)N2CCCC2)cc1,-82.4*,-8.1,1.4%,-14.2%,4.1%
O=C(NNS(=O)(=O)c1ccc([N+](=O)[O-])cc1)C(=O)Nc1cccc(C(=O)O)c1,-111.9*,14.5,-1.3%,-2.2%,-7.3%
COc1ccc(C(=O)N2CCN(CCc3ccccn3)CC2)cc1,-1.0,-99.0*,-1.0%,0.0%,7.0%
Cc1oc2ccc(O)c(CN(C)Cc3ccccc3)c2c1C(=O)Nc1cccc(C(F)(F)F)c1,x,x,x,u,11.9%
COc1cc(CN2CCN(C(O)(c3ccccc3)c3ccccc3)CC2)cc(OC)c1OC,31.7,-75.5*,2.0%,-7.4%,7.9%
COc1ccc(NC(=O)c2cc(C(C)=O)n3ccccc23)cc1,x,x,x,-11.6%,12.8%
Cc1nc(C)c(-c2ccc(SCc3cccc(F)c3)nn2)s1,-0.4,-93.9*,-3.5%,3.7%,0.8%
Oc1ccc2ccccc2c1CN1CCN(C/C=C/c2ccccc2)CC1,32.8,-79.8*,4.9%,221.1%,-1.6%
CC(=O)OCC(NC(=O)C1CCCN1C(=O)OC(C)(C)C)C1OC(n2ccc(=O)[nH]c2=O)C(OC(C)=O)C1OC(C)=O (centres undefined),x,x,x,3.5%,x
CCOc1ccc(NC(=O)CN2CCN(CC(=O)Nc3cccc(F)c3)CC2)cc1,-19.7,-85.0*,0.0%,-7.5%,2.0%
c1ccc(CNc2ccnc(-c3ccoc3)n2)cc1,x,x,x,-5.9%,x
Cc1cc(C)c2[nH]c(=O)c(CN(Cc3ccco3)C(=S)NCC3CCCO3)cc2c1 (centres undefined),-5.7,-6.5,-0.4%,-17.9%,2.9%
COc1cc2c(-c3ccc4[nH]ccc4c3)c(-c3ccc(C#N)cc3)oc(=O)c2cc1OC,-3.6,-6.4,101.9%,x,-5.1%
Cc1cc(N/N=C/c2ccccc2O)nc(-c2ccccc2O)n1,5.8,-4.0,-0.8%,41.7%,2.5%
C[C@H](NC(=O)OCc1ccccc1)C(=O)NNC(=O)[C@H](C)NC(=O)OCc1ccccc1,x,x,-1.4%,6.5%,6.6%
SMILES,KCNH2 WT inh,KCNH2 3.1 block,S-ASM inh,Apoferritin bind,IDH1 R132H inh
CCC(=C(CC)c1ccc(O)cc1)c1ccc(O)cc1,x,x,x,-8.8%[29.3 µM],x
OCCC1CN(Cc2cccn2-c2nccs2)CCN1Cc1ccccc1 (centres undefined),13.7,-40.7,-0.3%,5.8%,-1.8%
CC1CCN(S(=O)(=O)c2ccc3c(c2)CCC(=O)N3CC(=O)Nc2cccc(C#N)c2)CC1,x,x,x,-5.2%,-15.0%
CCOC(=O)c1ccccc1NC(=O)Cn1cc(C(=O)c2cccc(OC)c2)c(=O)c2ccc(C)nc21,x,x,x,-22.4%,4.3%
CCN(CC)C(=O)CSc1nc2c(sc(=S)n2-c2ccccc2)c(=O)n1Cc1ccco1,-43.1,-78.2*,-3.1%,u,-0.2%
N#C/C(=C\c1ccccc1Br)C(=O)NC1CC1,0.5,-195.1*,-2.7%,-1.6%,-2.3%
COc1ccc(Cl)cc1NC(=O)CN1CCN(S(=O)(=O)c2ccc(F)cc2)CC1,26.5,-7.8,-10.5%,-0.4%,5.0%
O=C(NNS(=O)(=O)c1ccc([N+](=O)[O-])cc1)c1ccccc1,5.2,11.4,0.4%,x,4.0%
C/C=C/c1ccc(OCC(O)CNCCc2ccc(OC)cc2)c(OC)c1 (centres undefined),2.8,-71.0*,-4.8%,-9.4%,16.3%
Nc1cc(=O)n(Cc2ccccc2)c(=O)n1-c1ccc(Cl)cc1,-1.4,2.5,-0.7%,-4.4%,3.4%
CCOc1ccc(CCNC(=O)Cn2ncc3c(=O)oc4ccc(C)cc4c32)cc1,x,x,x,2.1%,12.9%
Cc1cccc(CN2CCC(C(=O)Nc3cccc(-c4cccc(F)c4)c3)CC2)n1,-73.7*,-93.7*,-5.9%,4.9%,0.0%
COc1ccc(CN2CCCC(C(=O)c3ccc(Cl)cc3)C2)cc1Cn1cccn1 (centres undefined),-106.5*,-96.4*,-2.6%,u,-9.5%
O=C(CSc1nc2ccccc2c(=O)n1Cc1ccco1)N1CCCCCC1,-7.6,-80.5*,-1.5%,-8.2%,8.2%
COc1ccc(OC2C=CC(c3ccccc3)OC2CO)c(C(C)=O)c1 (centres undefined),x,x,x,-2.2%[15.3 µM],x
COc1ccc(S(=O)(=O)N2CCN(CC(=O)Nc3cc(Cl)ccc3Cl)CC2)cc1,0.9,-85.1*,4.1%,x,-0.6%
O=C(NCC(=O)N(c1cccnc1)C(C(=O)NC1CCCCC1)c1ccccc1F)c1ccco1 (centres undefined),-149.2*,-192.7*,3.8%,-6.2%,-22.5%
COc1ccc(NC(=O)C2CCN(C(=O)[C@@H]3Cc4ccccc4CN3)CC2)cc1,15.7,-113.7*,0.6%,1.9%,-29.7%
O=C(Nc1cccc(Cl)c1)c1ccc2c(c1)CCN2S(=O)(=O)c1ccccc1,x,x,x,-9.8%,-9.6%
COCCCn1c(=O)c2sccc2n2c(CCCC(=O)Nc3ccc(F)c(F)c3)nnc12,x,x,x,2.1%,51.3%
CCCNC(=O)OC[C@@H]1O[C@H](CCO/N=C(\C)CCN2CCc3nc(-c4ccccc4)c(-c4ccccc4)cc3C2)C=C[C@@H]1Oc1ccc(OC)cc1,x,x,x,-10.6%[15.3 µM],x
O=C(NNC(=O)c1ccccc1O)c1ccc(S(=O)(=O)Nc2ccccc2)cc1,-88.0*,5.2,-5.1%,x,-2.0%
CCN(CC)CCN(C(=O)/C=C/c1cccs1)c1nc2ccc(C)cc2s1,-148.2*,-99.1*,-10.8%,-4.2%,-7.9%
N/C(Cc1ccc([N+](=O)[O-])cc1)=N\OC(=O)C(c1ccccc1)c1ccccc1,2.6,-81.6*,-8.6%,u,-3.3%
